Bioassay records as filed in PubChem.
In the library only some 5.4% were active in any assay of this set; here they are far more common.
MPTP inh = blocks calcium-induced mitochondrial swelling; isolated mouse mitochondria, Ca2+ swelling absorbance, 30 min; inhibition, % at 10 µM; 360,000 compounds, 1.4% hits;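 active means inhibition of 50% or more, scaled per plate between neutral and stimulator controls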
Calb FLC = affects C. albicans growth with fluconazole. AID 1979. 300,000 compounds, 0.57% hits. growth inhibition, % (concentration not given with the values). C. albicans CaCi-2 (fluconazole-resistant clinical isolate) + fluconazole, Alamar Blue growth, 48 h;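 active means growth inhibition above about 58% in most replicates, limit read from the data, passing the limit was not always enough; inconclusive means exactly half the replicates above a set limit; inactive means most replicates below a set limit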;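 further: all wells also contain fluconazole at 8 µg/ml as a sub-toxic cotreatment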
CSC inhib = blocks cancer stem cells | cancer stem cell-like cells viability, luminescence | inhibition, % at 7.5 µM | 300,000 compounds, 1.1% hits; in the data active means inhibition above about 75%; inconclusive means no clear call, values can overlap the other calls; tested in HMLE shEcad cells
Mdm2-MdmX inh = inhibitors of human Mdm2/MdmX interaction; SaOS-2 split-luciferase Mdm2/MdmX complementation, luminescence; 330,000 compounds, 3% hits; O15151+Q00987; inhibition, % at 8 µM;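 active means inhibition of at least 50% at 8 µM in the primary screen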
Target sequence (O15151 whole entry, looked up): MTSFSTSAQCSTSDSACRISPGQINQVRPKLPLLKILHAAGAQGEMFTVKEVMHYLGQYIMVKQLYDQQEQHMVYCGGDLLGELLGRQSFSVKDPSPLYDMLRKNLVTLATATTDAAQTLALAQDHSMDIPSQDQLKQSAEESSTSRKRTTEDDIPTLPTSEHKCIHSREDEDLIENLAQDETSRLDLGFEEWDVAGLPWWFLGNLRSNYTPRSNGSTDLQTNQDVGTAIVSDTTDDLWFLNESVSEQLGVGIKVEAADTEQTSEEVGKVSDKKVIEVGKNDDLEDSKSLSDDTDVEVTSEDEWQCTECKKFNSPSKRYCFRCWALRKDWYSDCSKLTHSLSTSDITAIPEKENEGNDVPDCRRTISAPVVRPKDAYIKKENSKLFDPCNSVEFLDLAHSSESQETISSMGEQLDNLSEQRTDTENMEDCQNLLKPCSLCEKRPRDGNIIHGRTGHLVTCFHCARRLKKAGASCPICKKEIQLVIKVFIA
Target sequence (Q00987 whole entry, looked up): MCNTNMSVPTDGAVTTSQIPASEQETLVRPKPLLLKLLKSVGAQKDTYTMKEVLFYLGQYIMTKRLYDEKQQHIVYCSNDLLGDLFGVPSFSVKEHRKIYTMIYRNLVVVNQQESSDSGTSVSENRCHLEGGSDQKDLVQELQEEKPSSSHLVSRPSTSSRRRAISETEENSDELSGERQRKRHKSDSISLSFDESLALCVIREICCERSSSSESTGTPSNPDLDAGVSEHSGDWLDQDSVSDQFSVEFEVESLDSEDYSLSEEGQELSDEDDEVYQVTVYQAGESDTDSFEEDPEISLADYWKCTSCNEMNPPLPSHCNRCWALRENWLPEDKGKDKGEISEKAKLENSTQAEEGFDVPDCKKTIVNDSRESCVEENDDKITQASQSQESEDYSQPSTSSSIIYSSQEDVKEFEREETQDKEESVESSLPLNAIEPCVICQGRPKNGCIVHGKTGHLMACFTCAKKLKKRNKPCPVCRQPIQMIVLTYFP
SKKanGAS inh = inhibitors of SKKanGAS S. pyogenes growth in kanamycin (SK-promoter or general growth effect); 300,000 compounds, 1.3% hits; inhibition, % at 7.5 µM; BacTiter-Glo, 6 h;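 active means mean replicate score, as percent of positive control median, at least 50; inconclusive means mean below 50 but one replicate at or above 50; inactive means mean and every replicate below 50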;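 further: strain carries kanamycin resistance gene driven by streptokinase promoter and grows in 40 µg/ml kanamycin; loss of luminescence reflects streptokinase promoter inhibition or plain growth inhibition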
Beta apoptosis = beta cell apoptosis inhibition. INS-1E cytokine-induced death, ATP luminescence, 48 h; percent of positive-control rescue, neutral wells zero. AID 435005. protection from apoptosis, % (concentration not given with the values). 300,000 compounds, 0.8% hits;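 active means Every replicate reaches about 75%, or at least half do and their mean reaches it too, limit read from the data; inconclusive means At least half of replicates reach the limit but their mean does not; inactive means Under half of replicates reach the limit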;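 further: higher means more ATP so stronger rescue from cytokine killing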
Large screens that a line does not name were inactive.

CC(Sc1ccc(Cl)cc1)C(=O)Nc1ccc2c(c1)OCO2 (configuration not stated)	none
COC(=O)c1sc(NC(=S)NC(=O)c2ccc(F)cc2)nc1C	none (no result: MPTP inh)
COc1cccc(/C=N/NC(=S)Nc2cccc(C(=O)O)c2)c1	none
COCCCOc1cc(NCc2ccccc2)c2ncn(C(C)C)c2c1	none (no result: Calb FLC, SKKanGAS inh)
CSc1ccc(S(=O)(=O)NCC(=O)OCC(=O)N2CCCC2=O)cc1[N+](=O)[O-]	SKKanGAS inh 68
CC(C)Oc1cccc(C(=O)NC(=S)N2CCN(c3ccc(C(F)(F)F)cc3[N+](=O)[O-])CC2)c1	SKKanGAS inh 97.3
CCN1CCN(CC2COc3ccccc3O2)CC1 (configuration not stated)	none
CCN1C(=O)[C@H]2[C@@H](c3ccc(C)cc3)N3C(=O)N(c4cccc(C)c4)C(=O)[C@@]3(Cc3ccccc3)[C@H]2C1=O	none
CNS(=O)(=O)c1cccc(C(=O)OCC(=O)Nc2ccc(-c3nc4ccc(C)cc4s3)cc2)c1	none
CC(C)=CCc1cc([C@@H]2CC(=O)c3ccc(O)c(CC=C(C)C)c3O2)ccc1O	SKKanGAS inh 86
CCNC(=O)c1ccccc1SCc1ccccc1	none
CCc1ccc(OCc2n[nH]c(=S)n2C(C)CCCC(C)C)cc1 (configuration not stated)	CSC inhib 118
O=C(CSc1cccc[n+]1[O-])CSc1cccc[n+]1[O-]	Calb FLC 73 (no result: Beta apoptosis)
CCC(C(=O)N1CCC(N2CCCCC2)CC1)n1nc(C)c2sc3ccccc3c2c1=O (configuration not stated)	SKKanGAS inh 53
C=CCN1C=C/C(=C\C=C(C#N)C#N)c2ccccc21	none
Cc1cc(C(=O)N/N=C/c2ccc([N+](=O)[O-])o2)c(C)o1	none
COc1ccc(C(C(=O)NC(C)(C)C)n2c(-c3ccc(=O)[nH]c3)nc3ccccc32)cc1 (configuration not stated)	none (no result: Calb FLC, CSC inhib, Mdm2-MdmX inh, SKKanGAS inh, Beta apoptosis)
Cc1sc2nc(C3CC3)nc(SCC(=O)N3CCc4ccccc4C3)c2c1C	none
COc1cc(/C=N/NC(=O)c2ccncc2)ccc1OC(=O)c1ccccc1Cl	none
Cc1ccc(N2CCN(S(=O)(=O)N3CCCCC3)CC2)cc1Cl	none
CCc1nc(N2CCN(Cc3ccc4c(c3)OCO4)CC2)c2oc3ccccc3c2n1	CSC inhib 81
Oc1c(C(Nc2ccccn2)c2cccnc2)cc(Cl)c2cccnc12 (configuration not stated)	SKKanGAS inh 95, Beta apoptosis 85
CCOC(=O)c1c(NC(=S)NC)sc2c1CC(C)(C)SC2	Calb FLC 91
O=C(NNC(=S)NC(=O)c1ccc(Br)cc1)c1ccc([N+](=O)[O-])cc1	Calb FLC 87, SKKanGAS inh 100
COc1ccccc1-c1nnc(NC(=O)c2ccc(S(=O)(=O)N(C)CC3CCCO3)cc2)o1 (configuration not stated)	SKKanGAS inh 54
CC/C(CC(=O)C(F)(F)F)=N\NC(=O)/C(C#N)=C/N(C)C	none
O=C(NCCN1CCOCC1)c1ccc2c(c1)N(Cc1ccc(Cl)cc1)C(=O)CS2	none
CC(C)(O)C#Cc1cccc(-c2nc(C(=O)NCCCN3CCOCC3)cc3c2[C@H](CCO)N(S(=O)C(C)(C)C)C3)c1 (some centres not stated)	none (no result: Calb FLC, CSC inhib, Mdm2-MdmX inh, SKKanGAS inh, Beta apoptosis)
Cc1ccc(/C=C2/Sc3ccc(C(=O)N4CCN(c5ccccn5)CC4)cc3NC2=O)cc1	SKKanGAS inh 67
Cc1c(C(=O)NN2CCCCC2)nn(-c2ccc(Cl)cc2Cl)c1-c1ccc(I)cc1	CSC inhib 101 (no result: MPTP inh, Calb FLC, Mdm2-MdmX inh)
O=C(Nc1ccc(Oc2cccc3ccccc23)cc1)c1ccco1	SKKanGAS inh 79
COc1cc(/C=N/Nc2ncnc3sc4c(c23)CCC4)ccc1O	SKKanGAS inh 70.4 (no result: CSC inhib, Mdm2-MdmX inh, Beta apoptosis)
Clc1ccccc1N=C1NN=C(c2cccs2)CS1	none
COc1ccc(-c2csc(-c3ccccc3)n2)c(OC)c1	Calb FLC 99 (no result: Beta apoptosis)
COc1ccc2c(c1)c(C(C)=O)c(C)n2-c1ccccc1	none
C=C1c2cccc(O)c2C(O)=C2C(=O)[C@]3(O)C(O)=C(C(N)=O)C(=O)[C@@H](N(C)C)[C@@H]3[C@@H](O)[C@H]12	SKKanGAS inh 106
Cc1ccc(C)c(NC(=S)NNC(=O)c2csc(C(C)C)c2)c1	Calb FLC 92
CCOc1ccccc1N1CCN(C(=O)c2csc(C)c2CC)CC1	none (no result: CSC inhib)
C=C(C(=O)c1ccccc1)C(C)C(=C)C(=O)c1ccccc1	CSC inhib 82, Beta apoptosis 117 (no result: Mdm2-MdmX inh)
CCCCOc1cc(NCc2ccccc2)c2ncn(C(C)C)c2c1	Beta apoptosis 80 (no result: Calb FLC, CSC inhib, SKKanGAS inh)
CC(c1ccccc1)N1C(=O)c2ccc(C(=O)Nc3ccc(Br)cc3C(=O)O)cc2C1=O (configuration not stated)	SKKanGAS inh 53
Cc1ccc(CNC(=O)c2ccc3c(=O)[nH]c4c(C(=O)NCC5CCCO5)sc(=S)n4c3c2)cc1 (configuration not stated)	SKKanGAS inh 56
CC(=O)NC1=C(C#N)C(c2ccccc2)c2c(ccc3ccccc23)O1 (configuration not stated)	CSC inhib 78
COCCN1C(=O)C(O)=C(C(=O)c2ccco2)C1c1cccc(Oc2ccccc2)c1 (configuration not stated)	Calb FLC 99
COc1cccc(NC(=O)C2CCN(S(=O)(=O)c3ccc4c(c3)N(C(C)=O)CCO4)CC2)c1	none
COc1ccc(/C=C2\SC(=O)N(CC(=O)NNC(=O)c3ccccc3O)C2=O)cc1OC	Calb FLC 105
NC(=O)c1ccc(NC(=O)CN2CCN(S(=O)(=O)c3ccc4c(c3)OCCO4)CC2)cc1	none (no result: Calb FLC, SKKanGAS inh)
CC(=O)Nc1cc2c(c([N+](=O)[O-])c1C)C(C)(C)CC2(C)C	none (no result: Calb FLC, CSC inhib, Mdm2-MdmX inh, SKKanGAS inh, Beta apoptosis)
CCc1c(C)nc2cc(-c3ccc(OC)cc3)[nH]n2c1=O	none
CC(Sc1ccc(Cl)cc1)C(=O)NCc1ccc2c(c1)OCO2 (configuration not stated)	Calb FLC 97
Cc1cccc(CSc2ncnc3c2cnn3Cc2ccccc2)c1	SKKanGAS inh 76
O=C1Nc2cc(C(=O)N3CCc4ccccc4C3)ccc2S/C1=C\c1ccccc1	CSC inhib 118
Cc1cc2cc3c(cc2nc1SCC(=O)OC(C)C)OCO3	none (no result: CSC inhib, Beta apoptosis)
CCCCc1c(C)nn(-c2nnc3c4ccccc4n(CC)c3n2)c1C	SKKanGAS inh 76
CC(=O)N1CCc2cc(S(=O)(=O)N3CCc4ccccc4C3)ccc21	none (no result: CSC inhib)
CC1CCCN(CCCNC(=O)c2cc3c(Cl)nc4ccccc4c3s2)C1 (configuration not stated)	CSC inhib 85.5
Cc1ccc([C@H]2C[C@@H](O)[C@H](n3cc(C4CC4)nn3)CN2Cc2cccs2)cc1	none (no result: Calb FLC, CSC inhib, Mdm2-MdmX inh, SKKanGAS inh, Beta apoptosis)
CC(=O)N1CCc2cc(S(=O)(=O)N3CCc4ccccc43)ccc21	SKKanGAS inh 52 (no result: Beta apoptosis)
Cc1ccc(O)c(/C=N/NC(=O)c2[nH]ncc2Br)c1	Beta apoptosis 84
Cn1cc(C(=O)N/N=C/c2cccs2)c2ccccc21	none
COC(=O)CSc1nc(N)nc(C)c1Cl	none
